Most compounds without a hit are left out; they make up all but 2.5% or so of the library.
697 NFkB inh = lowers PMA/ionomycin-induced NF-kB signal in 697 B cells | 697 B-cell NF-kB luciferase reporter, 16 h | inhibition, % at 4 µM | 330,000 tested, 0.33% active; in the data active = inhibition above about 35%
aSyn 5UTR inh = 5' untranslated region of α-synuclein, MLPCN primary screen; alpha-synuclein 5'UTR reporter, inhibitor activity; inhibition, % (tested at 7.5 µM); 300,000 tested, 0.82% active; in the data active = inhibition above about 60%;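 also: H4 neuroglioblastoma cells stably carrying SNCA 5'UTR luciferase fusion; 0% = DMSO wells and 100% = positive control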
Jurkat NFkB inh = inhibitors of the PMA/ionomycin-induced NF-kB reporter in Jurkat cells; PMA/ionomycin-induced NF-kB luciferase reporter, luminescence; inhibition, % at 4 µM; 330,000 tested, 0.53% active; AID 435003; in the data active = inhibition above about 50%
TMEM16A act = activates or potentiates the mouse TMEM16A chloride channel; Q8BHY3; HEK293 TMEM16A/YFP-H148Q/I152L, iodide quench fluorescence; hits give low values; B-score at 10 µM; 340,000 tested, 0.3% active; AID 623877;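 active = fluorescence-ratio B-score plate-corrected deviation score at least 3 library SD below zero, with starting fluorescence score within 5 deviations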;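 also: channel opened by trigger with iodide after compound preincubation; score built on the fluorescence ratio of max minus min over baseline; more negative score means more quench and so TMEM16A activation or potentiation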
Target sequence (Q8BHY3 whole entry, looked up): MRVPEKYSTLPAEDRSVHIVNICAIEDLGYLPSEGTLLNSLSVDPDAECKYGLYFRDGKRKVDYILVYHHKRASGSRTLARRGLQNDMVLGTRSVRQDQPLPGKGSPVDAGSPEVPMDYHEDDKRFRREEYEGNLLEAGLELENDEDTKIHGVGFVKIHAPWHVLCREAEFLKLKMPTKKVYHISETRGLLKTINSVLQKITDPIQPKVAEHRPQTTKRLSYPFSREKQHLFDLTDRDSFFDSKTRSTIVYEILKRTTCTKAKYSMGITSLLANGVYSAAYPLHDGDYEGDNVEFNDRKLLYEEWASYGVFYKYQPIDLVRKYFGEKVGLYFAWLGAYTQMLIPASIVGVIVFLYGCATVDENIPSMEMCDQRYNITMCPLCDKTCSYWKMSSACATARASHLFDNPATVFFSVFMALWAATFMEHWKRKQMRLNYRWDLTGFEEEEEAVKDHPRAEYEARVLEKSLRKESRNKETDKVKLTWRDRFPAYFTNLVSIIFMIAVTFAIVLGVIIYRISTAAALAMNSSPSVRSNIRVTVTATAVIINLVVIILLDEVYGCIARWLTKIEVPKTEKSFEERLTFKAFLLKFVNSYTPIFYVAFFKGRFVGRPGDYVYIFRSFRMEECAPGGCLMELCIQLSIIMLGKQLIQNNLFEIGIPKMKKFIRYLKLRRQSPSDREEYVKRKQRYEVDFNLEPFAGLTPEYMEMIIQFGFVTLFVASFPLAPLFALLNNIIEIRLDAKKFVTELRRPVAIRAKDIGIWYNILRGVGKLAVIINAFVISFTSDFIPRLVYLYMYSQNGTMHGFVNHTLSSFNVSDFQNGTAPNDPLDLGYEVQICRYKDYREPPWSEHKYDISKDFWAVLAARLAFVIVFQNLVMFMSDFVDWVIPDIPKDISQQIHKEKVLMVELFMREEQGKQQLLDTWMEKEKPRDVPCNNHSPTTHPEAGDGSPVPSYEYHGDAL
ANO1 block = blocks the mouse calcium-activated chloride channel TMEM16A; HEK293 TMEM16A/YFP iodide influx fluorescence, ionomycin; normalized B-score (activity score, 25-100; higher = stronger inhibition) at 10 µM; 310,000 tested, 1.2% active;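 active = ratio plate-corrected score three or more library SD toward inhibition, starting fluorescence score within five deviations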;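 also: score derived from kinetic fluorescence span divided by baseline fluorescence per well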
KLF5 inh = suppresses KLF5 promoter-driven expression; DLD-1 KLF5 promoter-luciferase reporter, luminescence; inhibition, % at 5 µM; 290,000 tested, 0.23% active;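 active = inhibition above a per-plate limit of that plate's mean compound inhibition plus 3 SD, cut at about 60% in these data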;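 also: 0% = DMSO wells and 100% = LY294002 at 200 µM; higher means less KLF5 promoter-driven luciferase light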
697 NFkB conf = inhibitors of the PMA/ionomycin-induced NF-kB reporter in 697 B cells, retest | shares compounds with 697 NFkB inh | 697 B-cell NF-kB luciferase, 16 h | inhibition, % at 4 µM | 2,000 tested, 35% active; in the data active = inhibition mostly above about 28%, no sharp cut-off; inactive = mostly below about 22%
Starred values were filed as active, the others as inactive; i = inactive; . = not tested or not shown.

SMILES	697 NFkB inh	aSyn 5UTR inh	Jurkat NFkB inh	TMEM16A act	ANO1 block	KLF5 inh	697 NFkB conf
Cc1ccc(C(=O)OCC(=O)c2cc(C)n(CC3CCCO3)c2C)cc1 (configuration not stated)	-16	-161	-55	i	i	-23	.
Cc1ccc2c(c1)-n1c(nc3cc(F)ccc3c1=O)C(Cc1ccc(O)cc1)NC2=O (configuration not stated)	6	.	2	.	.	.	.
Cc1ccc(NC(=O)c2cc(CC(C)C)nc3ccccc23)cc1	-135	47	5	i	i	-12	.
Nc1nc2ccccc2n1CCOc1ccc(F)cc1	-10	4	0	i	i	-75	.
COc1cc(/C=N/Nc2nc(C)cc(C)n2)ccc1OC(=O)c1ccco1	13	-10	-5	i	i	-39	.
COc1ccc(NC(=O)c2cc3n(n2)C(C(F)(F)F)CC(c2ccc4c(c2)OCO4)N3)cc1OC (configuration not stated)	12	.	4	i	i	0	.
Cn1c(SCC(=O)Nc2cc(Cl)cc(Cl)c2)nnc1-c1ccc2nonc2c1	38*	26	6	i	i	-7	26
COc1cccc(CNC(=O)COC(=O)c2cc([N+](=O)[O-])ccc2N2CCCC2)c1	17	.	-5	i	.	.	.
COc1ccc(C)cc1NS(=O)(=O)c1ccc(NC(=O)CN(c2cc([N+](=O)[O-])ccc2C)S(C)(=O)=O)cc1	38*	114*	-1	i	i	7	-8
Cc1nc2c(-c3ccccc3)cnn2c(N)c1-c1ccccc1	-428	10	-97	i	i	39	-248
COc1ccc(S(=O)(=O)Nc2cc3c(C(C)=O)c(C)oc3c3ccccc23)cc1	41*	82*	48	i	i	52	32*
O=C(Nc1ccc(N2CCCC2)cc1)c1cccc(Cl)c1	-266	-137	-119	i	i	-73	-27
O=C(Cc1coc2ccc3ccccc3c12)Nc1nnc(C2CC2)s1	i	21	-36	i	i	31	-414
CCCCNc1nc(Nc2ccc(C)c(Cl)c2)c2cnn(C)c2n1	-51	-1	-17	i	i	-20	.
Cn1nc(-c2ccc(Cl)cc2)c2cc(C(=O)N3CCCC3)sc21	56*	-49	9	i	i	4	43*
CCN(CC)c1ccc(/C=C2/C(=O)ON=C2C)cc1	40*	-11	14	i	i	9	36*
Cc1ccc(-c2csc(N/N=C/c3ccco3)n2)c(C)c1	-403	-51	-89	i	i	4	-20
CC(=O)N=c1sccn1CC(=O)c1ccc([N+](=O)[O-])cc1	36*	-12	9	i	i	-4	19
COc1cccc(C(=O)Cn2c(=N)n(C)c3ccccc32)c1	-304	86*	-98	i	i	-85	-273
Cc1ccc2oc(-c3ccc(NC(=O)c4cccnc4)cc3)nc2c1	-395	-162	-76	.	i	-93	-369
Cc1ccc(C(=O)NC2CCCC2)s1	-10	-24	9	i	i	-42	.
CCOc1ccc(C(=O)OCC(=O)N(Cc2ccccc2)Cc2ccccc2)cc1OC	5	.	7	i	.	.	.
COc1ccc(S(=O)(=O)N(C)CC(=O)NCCCN2CCOCC2)cc1C	.	.	.	i	.	.	.
O=C(CN1C(=O)S/C(=C\c2ccccc2)C1=O)NNC(=O)c1ccccc1O	12	-2	-20	i	i	21	.
O=c1c2ccccc2sc2ccc(C#CC3(O)CCCCC3)cc12	40*	104*	44	i	i	.	16
CN1CCN(S(=O)(=O)c2cccc(C(=O)N(C)CC(=O)Nc3ccc(Cl)c(Cl)c3)c2)CC1	.	.	.	i	.	.	.
Cc1cc(NCc2ccccc2)n2ncc(-c3ccccc3)c2n1	i	-72	-135	i	i	-266	-397
COc1cc(/C=N/NC(=O)c2ccc3c(c2)OCO3)ccc1O	-5	-2	-10	i	i	-43	.
